# PI4K2A block: qHTS for small molecular inhibitors of PI4K2A. purified PI4K2A, ADP-Glo luminescence, 1 h; active compounds read low. Phosphatidylinositol 4-kinase type 2-alpha (Homo sapiens), Q9BTU6. AID 1346378, 2018. activity change, negative = inhibition, % at 76.9 µM. actives 0.13% (n = 420,000); in the data active = activity change below about -50%; inconclusive = mostly about -30% to -49%;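 note: -100% = wells without enzyme as full effect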
#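 PI4K2A activity was measured by ADP-Glo luminescence: enzyme (4 ug/mL stock) and phosphatidylinositol (1.2 mM stock) in Tris pH 7.5/MgCl2/EGTA/Triton X-100 buffer were reacted with ATP (300 microM stock) for one hour at ambient temperature.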
# DRD3 antagonist: qHTS of D3 Dopamine Receptor Antagonist: qHTS. D(3) dopamine receptor (Homo sapiens), P35462. D3R cells, DiscoveRx beta-arrestin luminescence, antagonist mode; active compounds read low. max response, negative = inhibition, %. actives 2.5% (n = 360,000). AID 652054, 2013; in the data active = max response below about -50%; inconclusive = no clear call, values can overlap the other calls; note: % is set by controls: 0 for no effect and ±100 for the full control effect
# Target sequence (P35462 whole entry, looked up): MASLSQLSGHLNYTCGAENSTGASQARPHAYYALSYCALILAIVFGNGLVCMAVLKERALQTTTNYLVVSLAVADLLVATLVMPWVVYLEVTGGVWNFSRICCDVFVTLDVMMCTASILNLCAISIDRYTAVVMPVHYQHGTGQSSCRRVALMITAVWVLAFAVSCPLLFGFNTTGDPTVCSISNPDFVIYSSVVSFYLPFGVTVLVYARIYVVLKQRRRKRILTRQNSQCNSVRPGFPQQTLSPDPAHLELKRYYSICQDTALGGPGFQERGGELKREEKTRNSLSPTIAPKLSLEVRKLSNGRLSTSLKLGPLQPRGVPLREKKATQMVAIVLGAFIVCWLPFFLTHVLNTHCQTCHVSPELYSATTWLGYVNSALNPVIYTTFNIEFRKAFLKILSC
#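 Cells expressing the human receptor were seeded at 1500 cells/well, incubated overnight at 37 degrees C in 5% CO2, then exposed to library compounds with dopamine controls for 90 minutes at 37 degrees C before luminescent detection.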
# LDHA inh: qHTS assay for inhibitors of human lactate dehydrogenase | purified LDHA, NADH/diaphorase-resazurin fluorescence; active compounds read low | activity change, % (values are at about 110 or 230 µM) | actives 0.15% (n = 480,000) | AID 1347041, 2019; in the data active = activity change below about -30%; inconclusive = mostly about -25% to -30%;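 note: plate controls were DMSO wells for no effect and wells without enzyme for full effect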
#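 Human LDH5 at 2 nM final in Tris HCl pH 7.4 with 0.06 mM NADH and 0.2 mM pyruvate, reacted 5 minutes at room temperature. Remaining NADH coupled via diaphorase/resazurin; resorufin fluorescence read at 0 and 20 minutes, normalized to enzyme-free and DMSO wells.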
# DRD3 agonist: qHTS of D3 Dopamine Receptor Agonist: qHTS; D(3) dopamine receptor (Homo sapiens), P35462; D3R DiscoveRx beta-arrestin cells, luminescence, 90 min; max activation, %; actives 0.58% (n = 410,000); AID 652048, 2013; in the data active = max activation above about 30%; note: 0% is about no effect
#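 Agonist mode: compounds and dopamine controls were applied to plated cells for 90 min at 37 degrees C after an overnight attachment at 1500 cells/well. Luminescent read-out followed 30 - 60 minutes at room temperature with DiscoveRx detection reagent.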
# PI5P4Ka inh: qHTS for Inhibitors of phosphatidylinositol 5-phosphate 4-kinase (PI5P4K). PI5P4Kalpha enzyme, ADP-Glo luminescence, 60 min; active compounds read low. max response, %. actives 1.2% (n = 330,000). AID 652105, 2013; active = max response of -50% or lower; inconclusive = between -30% and -50%; inactive = -30% or higher; note: value at the top dose of about 77 µM; % is set by controls: 0 for no effect and ±100 for the full control effect
#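 qHTS, 1536-well: enzyme/substrate mix, compound by pin tool, 5 microM ATP final; RT 60 min; ADP-Glo reagents 1 (45 min) then 2 (30 min); luminescence.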
# ADP-Glo counter: qHTS for Inhibitors of PI5P4K: ADP-Glo counter assay; shares compounds with PI5P4Ka inh; ADP-Glo detection counter-screen, luciferase luminescence, no enzyme; Potency, µM (titrated, usually from 76.9 µM), for inactives: top-dose activity change, negative = inhibition, most hits filed as inhibitors; 1,100 tested, under 10 active; AID 743285, 2014; active = well fitted curve in the direction sought with a large enough effect; inconclusive = small, poorly fitted or top-dose-only effect, or another doubt; inactive = no such curve, though single readings can be large or run the other way
# * = called active by the depositor; ? = inconclusive; . = no result shown. The list is not random: actives were taken first. Their share in the collection is about 3.3%.
SMILES,PI4K2A block,DRD3 antagonist,LDHA inh,DRD3 agonist,PI5P4Ka inh,ADP-Glo counter
CSc1nnc(-c2ccccc2)n1C,1,-14,-16,-7,.,.
CC(Oc1ccccc1)C(=O)NCc1ccnc(N2CCCC2)c1 (stereo not given),.,.,1,.,.,.
O=C(O)c1ccc(-c2nnn(Cc3cccc(C(F)(F)F)c3)n2)cc1,-1,-17,-3,-4,-52*,-3%
Clc1ccc2nc(CSc3nc4ccccc4o3)cn2c1,-7,-4,-1,-6,-83*,-7%
O=C(CCCN1CCN2CCCC2C1)c1ccc(F)cc1 (stereo not given),.,.,.,-19,.,.
CC(C)C(=O)Nc1nnc(CCc2ccccc2)s1,-3,2,-9,4,-51*,-3%
Cc1onc(-c2ccccc2Cl)c1C(=O)Oc1cc(N)n(S(=O)(=O)c2ccc(F)cc2)n1,56,-11,-7,-3,0,.
O=C(COC(=O)c1cccc(S(=O)(=O)N2CCN(c3ccccc3)CC2)c1)NCc1ccco1,-13,13,-4,5,-54*,-3%
COc1ccc2c(c1)Cc1sc(NC(=O)c3cccc(Cl)c3)nc1-2,-13,.,11,9,.,.
Cc1cc(NC(=O)CN2CCN(C)CC2)no1,6,-14,-7,-5,-51*,3%
Cc1ccc(-c2nc3ccccc3s2)cc1NC(=S)NC(=O)/C=C/c1ccco1,-1,-13,-2,-8,-25,.
CCOCCCNc1oc(/C=C/c2ccccc2OC)nc1C#N,.,.,10,.,.,.
COc1cccc(N2CCN(CC(=O)NC(=O)NCc3ccco3)CC2)c1,9,4,-1,4,-71*,1%
Cc1ccccc1C(=O)Nc1ccc2oc(=O)ccc2c1,.,.,-1,.,.,.
CO[C@H]1/C=C/O[C@@]2(C)Oc3c(C)c(O)c4c(O)c(c(C=NN5CCN(C)CC5)c(O)c4c3C2=O)NC(=O)/C(C)=C\C=C\[C@H](C)[C@H](O)[C@@H](C)[C@@H](O)[C@@H](C)[C@H](OC(C)=O)[C@@H]1C,-13,?,-14,-32,0,.
CCOC(=O)c1cc2cc(CC)ccc2[nH]1,.,.,2,.,.,.
O=c1c(Cc2ccccc2)c(O)nc2n1CCS2,5,19,-9,2,-55*,4%
Cc1cc([N+](=O)[O-])cc2c1NC(c1ccccn1)C1CC=CC21 (stereo not given),-8,6,2,11,-71*,-4%
CCOc1ccc(S(=O)(=O)N(C(=O)c2ccco2)c2cc3sc(=O)oc3c3ccccc23)cc1,-8,-7,23,-1,-58*,2%
COc1cc(Br)cc(CNc2ccc(F)c([N+](=O)[O-])c2)c1O,-2,-29,-2,-12,-28,0%
CCOc1ccccc1OCC(=O)Nc1ccc2[nH]c(=O)[nH]c2c1,-1,3,0,-2,-8,.
COCCN(C(=O)COC(=O)c1cc2c(s1)CCC2)c1c(N)n(Cc2ccccc2)c(=O)[nH]c1=O,?,17,-8,5,-87*,0%
Cc1ccc2c(CSc3nnnn3C3CC3)cc(=O)oc2c1,.,.,0,.,.,.
CCCCNC(=O)c1ccc2c(Cl)c3c(nc2c1)CCCC3,.,.,8,.,.,.
c1ccc2c(OCCCCN3CCOCC3)cccc2c1,-1,-60*,-10,-12,-14,1%
SMILES,PI4K2A block,DRD3 antagonist,LDHA inh,DRD3 agonist,PI5P4Ka inh,ADP-Glo counter
Cc1ccc(C(C)NC(=O)C23CC4CC(CC(C4)C2)C3)cc1 (stereo not given),-2,-7,2,-5,2,.
c1csc(CNc2nc(NCC3CCCCC3)c3sccc3n2)c1,1,21,-9,8,.,2%
CN(C)CCOc1cccc(Cl)c1,2,?,?,-5,0,.
CSc1nc2c(c(=O)[nH]c(=O)n2C)n1CCCc1ccccc1,1,-23,-2,-4,-4,.
O=C(O)/C=C/c1ccccc1F,.,.,3,.,.,.
Cn1cnc2c1c(=O)n(Cc1cccc(F)c1)c(=O)n2C,0,21,-1,-4,0,.
Cc1csc(NC(=O)c2cc(-c3ccco3)nc3ccccc23)n1,?,1,0,-19,-57*,-8%
CSc1nc2c(c(=O)[nH]1)C(c1cccs1)C1=C(CCCC1=O)N2 (stereo not given),5,-7,2,-1,-70*,4%
CC(=O)OCCn1c(C)[n+](CCOC(C)=O)c2cc(Cl)c(Cl)cc21,3,-1,-16,3,-1,.
O=C(/C=C/c1cccnc1)c1ccc([N+](=O)[O-])cc1,-8,-13,-4,0,0,.
Cc1cccc(-n2c(=S)[nH]c3sc4c(c3c2=O)CCc2ccccc2-4)c1,0,-14,3,-2,-77*,0%
Cc1cccc(C)c1NC(=O)C(c1ccc(C#N)cc1)n1c(=O)c(-c2ccco2)nc2ccccc21 (stereo not given),-8,-5,0,-4,-53*,-1%
Cc1onc(-c2ccc(Cl)cc2)c1-c1ccn(S(=O)(=O)c2ccccc2Cl)n1,-7,.,.,.,.,.
O=C(CCC(=O)c1ccc2c(c1)CCC2)NC1CCCC1,.,.,4,.,.,.
COC(=O)C1CCN(C(=O)CSc2nnc(-c3ccccc3Cl)n2C2CCCC2)CC1,.,.,-4,.,.,.
CC(=O)Nc1cc(NC(C)=O)cc(C(=O)N2CCCC3CCCCC32)c1 (stereo not given),-3,19,-5,8,-65*,0%
O=C(Nc1ccccc1N1CCCC1)C1CCN(C(=O)c2ccc(Cl)cc2)CC1,2,15,-1,-1,2,.
COc1cc(/C=C2/CC/C(=C/c3ccc(O)c(OC)c3)C2=O)ccc1O,2,-15,-7,9,-25,.
COCCn1c(=S)[nH]c2cc(C(=O)N(CCO)Cc3ccccc3)ccc2c1=O,8,-3,-2,0,-4,.
O=C(NCc1ccccn1)c1ccsc1,.,.,1,.,.,.
Fc1cccc(Cc2c(-c3ccco3)nc3ccc(Cl)cn23)c1,-28,-2,-9,-6,-51*,-4%
CC(C)CSc1nnc(SC(C)C(=O)Nc2ccccc2F)s1 (stereo not given),.,.,5,.,.,.
Cc1ccccc1N1CC(C(=O)Nc2nnc(SCC(=O)Nc3nccs3)s2)CC1=O (stereo not given),-3,-17,-2,-12,?,-9%

# High-throughput results from PubChem.
